Test systems include T-47D breast; BT-549 breast; MDA-MB-435 melanoma; SW-620 colon; MCF7 breast; HCT-116 colon; HCC-2998 colon; KM12 colon.
Common to all, as to test: NCI-60 one-dose screen, 48 h (100 = growth as untreated, 0 = no growth, -100 = all killed)
Common to all, as to conditions: 10 µM unless noted

We go through 15 compounds from PubChem BioAssay (NCI).

This is part of a sample that, as a whole, favours compounds with a hit. Of some 83,000 tested, about 20% had one in any assay.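 The endpoint reported here, percent growth, reads 100 for growth as untreated, 0 for no net growth and -100 for all cells dead.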 A number with no mark means an inactive call. Active and inactive are the calls of the source. How the source made its calls: active means growth percent below 10; inactive means the rest.

For `CN1CCN(Cc2ccc(NC(=O)c3cncc(C#Cc4c(N)ncc5cc(F)ccc45)c3)cc2C(F)(F)F)CC1`, the growth in the assay on T-47D breast was 77%; with BT-549 breast it was 56.6%; with MDA-MB-435 melanoma, 26.4%; with SW-620 colon it was -53.1% (active); in the assay with MCF7 breast, -75.9% (active); in the assay on HCT-116 colon it was -78.7% (active). The growth is 51.4% with HCC-2998 colon and 5.8% (active) with KM12 colon.
As for `COc1cc(-c2c(-c3ccccc3)c[nH]c2C(=O)NCCCO)c(OC)c2c1OCO2`, the growth with T-47D breast was 90.9%; in the assay on BT-549 breast it was 106%; in the assay on MDA-MB-435 melanoma, 104%; in the assay on SW-620 colon it was 102%; in the assay on MCF7 breast it was 110%; with HCT-116 colon, 106%. Besides, the results for the growth in the assay with HCC-2998 colon and in the assay with KM12 colon were 110% and 125%, respectively.
As to `COc1ccc(-c2cn(Cc3ccc4c(Br)cc(Br)c(O)c4n3)nn2)cc1`, the growth in the assay with T-47D breast is 65.1%; in the assay with BT-549 breast, 111%; with MDA-MB-435 melanoma it was 89%; with SW-620 colon, 75.4%; in the assay with MCF7 breast, 67.4%; in the assay on HCT-116 colon, 77.8%. The growth in the assay on HCC-2998 colon was 101%; in the assay with KM12 colon, 99.4%.
As for `CCN1C(=O)N(CC)C2C1NN=c1s/c(=C\c3ccc(F)cc3)c(=O)n12` (stereo not given), the growth in the assay on T-47D breast is 57.8%; with BT-549 breast it was 14.5%; in the assay on MDA-MB-435 melanoma it was -38.8% (active); with SW-620 colon, 19.6%; in the assay on MCF7 breast, 18.2%; with HCT-116 colon, 13.6%. In addition, the growth was 18.8% in the assay on HCC-2998 colon and 7.33% (active) in the assay with KM12 colon.
For the compound `COc1cc(OCc2cccc(-c3ccccc3)c2C)cc(OC)c1CN1CCCCC1C(=O)NCCOCCOCCN` (stereo not given), the growth is 71.2% with T-47D breast; 84.7% with BT-549 breast; -72.8% (active) in the assay on MDA-MB-435 melanoma; 61.2% with SW-620 colon; 51.3% in the assay with MCF7 breast; 22.8% in the assay with HCT-116 colon. The growth in the assay on HCC-2998 colon was 88%; in the assay with KM12 colon, 78.9%.
As to `O=C(CN1C(=O)c2ccccc2S1(=O)=O)Nc1nc(-c2cc3ccccc3oc2=O)cs1`, the growth is 98.7% in the assay on T-47D breast; 105% in the assay with BT-549 breast; 104% with MDA-MB-435 melanoma; 103% in the assay on SW-620 colon; 96.6% in the assay with MCF7 breast; 104% in the assay with HCT-116 colon. The growth in the assay on HCC-2998 colon was 102%; with KM12 colon, 101%.
In the case of `CC(C)(C)[C@H](OCc1cn([C@H]2C[C@@H](O)[C@@H](CO)O2)c(=O)[nH]c1=O)c1ccc(C#Cc2ccccc2)cc1[N+](=O)[O-]`, the growth was 53.6% in the assay on T-47D breast; 27.6% in the assay on BT-549 breast; 92.6% in the assay with MDA-MB-435 melanoma; 101% in the assay on SW-620 colon; 3.01% (active) with MCF7 breast; 32.3% with HCT-116 colon. The growth is 87.1% with HCC-2998 colon and 84.9% in the assay on KM12 colon.
Turning to `C#CCOc1cccc(-c2ncnc3cc(NC(=O)CCl)ccc23)c1`, the growth in the assay with T-47D breast is -33.8% (active); with BT-549 breast it was -27.8% (active); in the assay with MDA-MB-435 melanoma, -24.7% (active); in the assay with SW-620 colon it was -58.6% (active); with MCF7 breast, 3.63% (active); with HCT-116 colon it was -74.1% (active). The growth was 56.6% with HCC-2998 colon and 16.2% in the assay on KM12 colon.
On to `CNC(=O)c1cc(Oc2cccc3nc(NC(=O)Nc4ccc(F)cc4F)ccc23)ccn1`, for which the growth with T-47D breast was 21%; in the assay on BT-549 breast it was 45.5%; in the assay with MDA-MB-435 melanoma it was 32.6%; in the assay on SW-620 colon it was 59.7%; in the assay on MCF7 breast, 37.8%; with HCT-116 colon it was -33.1% (active). In addition, the results for the growth in the assay on HCC-2998 colon and with KM12 colon were 70.2% and 57.7%, respectively.
For `CCN(CC)CCCNc1cc(OC)cc2cccnc12`, the growth was 93.3% with T-47D breast; 112% with BT-549 breast; 115% in the assay on MDA-MB-435 melanoma; 101% with SW-620 colon; 64% in the assay on MCF7 breast; 100% in the assay on HCT-116 colon. Besides, the growth in the assay with HCC-2998 colon was 111%; in the assay with KM12 colon, 96.9%.
With `[2H]C([2H])([2H])Oc1c(F)cccc1/C=C/C(=O)/C=C(O)/C=C/c1cccc(F)c1OC([2H])([2H])[2H]`, the growth in the assay with T-47D breast is 83.8%; with BT-549 breast, 97.6%; with MDA-MB-435 melanoma, 94.9%; in the assay with SW-620 colon, 109%; with MCF7 breast, 74.5%; in the assay on HCT-116 colon, 84.1%. In addition, the growth with HCC-2998 colon is 112%; in the assay on KM12 colon it was 102%.
Regarding `COc1ccc(Cn2cc3c(c2)-c2oncc2CC3)cc1`, the growth is 51.6% in the assay on T-47D breast; 64.3% with BT-549 breast; -40.8% (active) in the assay on MDA-MB-435 melanoma; 27.2% in the assay with SW-620 colon; 35.4% with MCF7 breast; 29.6% in the assay with HCT-116 colon. Further, the growth was 68.1% with HCC-2998 colon and 52.3% in the assay with KM12 colon.
With `O=C(/C=C/c1ccc(Cl)cc1)c1ccc(Nc2ccnc3cc(Cl)ccc23)cc1`, the growth with T-47D breast is 96.4%; in the assay on BT-549 breast, 145%; with MDA-MB-435 melanoma, 64.8%; in the assay with SW-620 colon, 60.7%; in the assay with MCF7 breast it was 78.6%; in the assay on HCT-116 colon, 16.9%. Further, the growth with HCC-2998 colon was 88.1%; in the assay on KM12 colon it was 50%.
Regarding `O=C(O)/C=C\C(=O)Nc1ccc2c(c1)Cc1cc(F)ccc1-2`, the growth is 84.6% in the assay on T-47D breast; 111% in the assay with BT-549 breast; 102% in the assay with MDA-MB-435 melanoma; 110% in the assay with SW-620 colon; 93.3% with MCF7 breast; 92.1% in the assay with HCT-116 colon. Moreover, the results for the growth in the assay on HCC-2998 colon and in the assay with KM12 colon were 97.6% and 101%, respectively.
As to `O=C(NC1CCCCCC1)c1ccc2c(=O)n3c(nc2c1)CCCCC3`, the growth with T-47D breast was 100%; in the assay with BT-549 breast, 100%; with MDA-MB-435 melanoma, 112%; with SW-620 colon, 101%; with MCF7 breast, 100%; in the assay on HCT-116 colon, 104%. In addition, the growth with HCC-2998 colon is 121%; in the assay with KM12 colon, 115%.
